# Measured values published in PubChem BioAssay AID2235 (The Scripps Research Institute Molecular Screening Center, 2010).
# The whole screen tested about 320,000 compounds, of which about 2,800 (0.88%) were called active. What follows is part of a selection rich in actives, with near analogues and random picks from the rest. A number with no mark means an inactive call.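 Rule for the calls: active = inhibition above the mean inhibition of all tested compounds plus 3 SD, computed separately for each screening campaign (cut at about 15% in these data); inactive = the rest.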
# Biological target: Serine/threonine-protein phosphatase PP1-alpha catalytic subunit (Homo sapiens) (UniProt P62136)
# Test: inhibition of human PP1 catalytic subunit – biochemical, fluorescence, OMFP substrate, single point, counter-screen for PP5 inhibitor project, primary screen (AID 2235)
# Conditions: purified PP1alpha, at 6.7 µM, active compounds read high
# Sequence of Serine/threonine-protein phosphatase PP1-alpha catalytic subunit (Homo sapiens) (P62136 whole entry, looked up): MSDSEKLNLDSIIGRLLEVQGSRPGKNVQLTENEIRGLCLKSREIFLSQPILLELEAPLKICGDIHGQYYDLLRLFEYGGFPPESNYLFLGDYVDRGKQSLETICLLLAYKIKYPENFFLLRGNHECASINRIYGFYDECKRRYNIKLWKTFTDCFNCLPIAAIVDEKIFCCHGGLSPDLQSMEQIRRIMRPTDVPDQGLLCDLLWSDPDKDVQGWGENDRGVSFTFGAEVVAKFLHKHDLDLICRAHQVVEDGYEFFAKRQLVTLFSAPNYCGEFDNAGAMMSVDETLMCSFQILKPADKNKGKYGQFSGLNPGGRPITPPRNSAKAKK
row,SMILES,inhibition
1,Cc1ccc2cc(CCNC(=O)c3c(-c4ccccc4Cl)noc3C)c(=O)[nH]c2c1,57.5% (active)
2,O=C(CSc1nnc(C2CC2)n1Cc1ccccc1)Nc1cccnc1Cl,18% (active)
3,COc1cc(Br)c(-c2sc(Nc3ccccc3)n[n+]2-c2ccccc2)cc1OC,-0.57%
4,O/N=C(\c1ccc2c(c1)OCCO2)C1CCCCC1,0.46%
5,COC(=O)C1NN=C(C(=O)c2ccc(Br)cc2)C1c1cccc(Br)c1 (centres undefined),1.62%
6,O=C(Nc1ccc(F)cc1)N1CCCC(c2nc3c(nnn3Cc3ccccc3Cl)c(=O)[nH]2)C1 (centres undefined),4.93%
7,Cc1ccc(S(=O)(=O)N2[C@@H](c3cccc(Cl)c3)C(C(=O)O)=CC[C@H]2c2ccc(Cl)c(Cl)c2)cc1,21.6% (active)
8,CSc1ccccc1NC(=O)c1cc(C2CC2)on1,0.1%
9,O=C1CCCCN1CCCC(=O)N1CCCC(Nc2ccc(F)cc2)C1 (centres undefined),-8.73%
10,CCN(CC)CCC(c1ccc2c(c1)OCO2)c1c(OC)cc(OC)c2c(-c3ccccc3)cc(=O)oc12 (centres undefined),1.96%
11,Cc1cc2nc3c(=O)n(Cc4ccccc4)c(=O)[nH]c3nc2cc1N,2.81%
12,CON(C)S(=O)(=O)c1ccc2c(c1)NC(=O)C1CCCN21 (centres undefined),5.21%
13,O=S(=O)(NN=C1CCCCCCC1)c1ccc(Br)cc1,-0.57%
14,CCN(CC(=O)Nc1cc(Cl)ccc1C)C(=O)CN1C(=O)NC2(CCCC2)C1=O,0.75%
15,Cc1cc(S(=O)(=O)NCC(C)C)ccc1OCC(=O)NC1CC1,-3.62%
16,Cc1cc(-c2csc(N)n2)c(C)n1-c1ccccc1,25.1% (active)
17,O=C(/C=C/c1ccco1)Nc1ccc(Oc2ccccc2)cc1,3.61%
18,O=C(OCC1OC(Oc2ccc(O)cc2)C(O)C(O)C1O)c1ccccc1 (centres undefined),-5.64%
19,O=C(CC(c1ccccc1)c1cc(Cl)ccc1O)NCCN1CCOCC1 (centres undefined),-1.01%
20,CCC(=O)NC(=Nc1nc2ccccc2s1)NC(=O)CC,-4.21%

row,SMILES,inhibition
1,O=C(CSc1nc2ccccc2c(=O)n1CCCO)NC1CC1,-4.92%
2,CCOC(=O)Cn1c(-c2cccnc2Cl)nc2ccccc21,2.18%
3,COc1ccc(C2C(C(C)=O)=C(O)C(=O)N2c2nccs2)cc1 (centres undefined),-3.06%
4,CN1C(=O)/C(=C\c2ccc(-c3ccccc3)o2)SC1=S,-2.09%
5,O=C(c1ccc(Cl)nc1)N1CCN(S(=O)(=O)c2ccc3c(c2)OCCO3)CC1,1.34%
6,CS(=O)(=O)C1=NN2C(=N)/C(=C\c3ccc(OCCOc4ccccc4)cc3)C(=O)N=C2S1,12.2%
7,Cc1cc(C)nc(Nc2n[nH]c(-c3ccccc3N)n2)n1,0.04%
8,CN1OC(COC(=O)c2ccc(Cl)cc2)CC1c1ccccc1 (centres undefined),1.23%
9,Cc1ccc(NC(=O)CN(C)C(=O)COC(=O)c2nccnc2N)cc1,6.11%
10,COCCCNC(=O)C1CC(=O)N(CCc2ccccc2)C1 (centres undefined),0.11%
11,CCC(c1nnnn1C1CCCC1)N(Cc1cccs1)Cc1cc2cccc(C)c2[nH]c1=O (centres undefined),16.5% (active)
12,COc1ccc(N(CC(=O)N/N=C/c2cccc3c2OCCO3)S(=O)(=O)c2ccc(NC(C)=O)cc2)cc1,4.91%
13,Cc1nc2cc(NC(=O)NCc3ccccc3)ccc2o1,-6.2%
14,CN1C(=O)c2ccc(C(=O)Nc3ccc(Br)cn3)cc2C1=O,-4.13%
15,Cc1ccc(N2C(=O)C3N=NN(CC(=O)N4N=C(c5cccc6ccccc56)CC4c4ccccc4)C3C2=O)cc1 (centres undefined),29.8% (active)
16,CC(=O)Nc1ccc(NC(=O)CSc2nnc(C3CC3)n2-c2ccccc2)cc1,-2.45%
17,N#Cc1c(Cl)nc(-c2cccnc2)nc1-c1ccccc1,-1.04%
18,O=[N+]([O-])/C=C/c1ccc2c(ccn2Cc2ccccc2)c1,18.3% (active)
19,[2H]C(CCOS(N)(=O)=O)c1ccccc1 (centres undefined),-3.22%
20,Cc1ccc(C)c(Cn2nnc3c(=O)[nH]c(C(=O)Nc4ccc(F)cc4)nc32)c1,46.5% (active)

row,SMILES,inhibition
1,COc1ccc(C)cc1Nc1n[n+](-c2ccccc2)c(-c2cccc(Cl)c2Cl)s1,15.2% (active)
2,COc1ccc(/C=N/NC(=O)c2cc(-c3cccc(C)c3)nc3ccccc23)cc1O,-0.69%
3,Cc1ncc(CO)c(/C=N/NC(=O)c2cccc(S(=O)(=O)N3CCCC3)c2)c1O,2.87%
4,Cc1ccc(Cn2nnc3c(=O)[nH]c(C4CCN(S(=O)(=O)/C=C/c5ccccc5)CC4)nc32)cc1,20.9% (active)
5,Oc1ccc(C2Nc3cccc4cccc(c34)N2)cc1,30.9% (active)
6,O=C(Nc1ccccc1N1CCN(C(=O)c2ccccc2)CC1)c1ccco1,0.05%
7,O=C(O)c1ccccc1C(=O)NC1=NN(c2ccccc2)CC1,2.04%
8,CC(C)NC(=O)NC(=O)COC(=O)c1ccc(NC(=O)CC#N)cc1,-2.32%
9,CC(=O)Nc1ccc(S(=O)(=O)N2CCC(NC(=O)c3ccccc3)CC2)cc1,0.38%
10,CCOc1cc(NC(=S)NCCCOC)c(OCC)cc1NC(=O)c1ccco1,-3.32%
11,Cc1ccc(N=C2NC(=O)c3cccc([N+](=O)[O-])c32)cc1,-1.21%
12,CCNC(=O)NC(=O)C(C)OC(=O)c1cc(S(=O)(=O)N2CCCCCC2)ccc1OC (centres undefined),1.67%
13,C#CCOCCOCCOCCNc1nc(N2CCN(C(=O)[C@H](CCCCN)n3cc(CCC(=O)O)nn3)CC2)nc(N2CCN(C(=O)[C@H](CCCCN)n3cc(CC(C)O)nn3)CC2)n1 (some centres undefined),5.96%
14,Cc1cc(S(=O)(=O)NC2CCCC2)ccc1-n1cnnn1,3.65%
15,CCOCCCNc1nc(-c2ccccc2)nc2ccccc12,3.36%
16,COCCNC(=O)C1CCN(C(=O)C2CC(=O)N(c3ccc(C)cc3)C2)CC1 (centres undefined),-0.32%
17,CN(C)c1ccc(/C=N/Nc2cc(N3CCOCC3)nc(N3CCOCC3)n2)cc1,-2.51%
18,CCOc1ccc(N(CC(=O)Nc2cccc(OC)c2)S(C)(=O)=O)cc1,-2.47%
19,COC(=O)c1ccc(-n2cnc3ccccc32)nc1,1.21%
